The results in this text go back to PubChem BioAssay (Tox21).

Test [1] is described as follows: qHTS assay to identify small molecule agonists of the TGF-beta/Smad signaling pathway - cell viability counter screen (AID 1346829). Also: top concentration of the series differs between compounds; nearly all actives have a fitted effect of over 45% in size. In outline:
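Same-well cytotoxicity: CellTiter-Glo added after the 2 hr room-temperature beta-lactamase substrate step, luminescence measured 30 min later; cells had 5 hr of compound at 37 C.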

Test [2] can be described thus: qHTS assay to identify small molecule agonists of the TGF-beta/Smad signaling pathway (AID 1346859; active = well fitted activation curve with a large enough effect in the signal ratio in the repeat runs, not every such curve was filed as active; the % refers to the signal ratio; also: series mostly up to about 77 µM). The method in brief: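 HEK 293T cells stably carrying a beta-lactamase reporter driven by the Smad binding element were seeded overnight, exposed to DMSO-dissolved compounds for 5 hr at 37 C, 5% CO2, then loaded with FRET substrate for 2 hr at room temperature.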
A general note: qHTS replaces the single test concentration by a dilution series.

For test [3], the target named is Thyrotropin-releasing hormone receptor (Homo sapiens) (UniProt P34981). As to the kind of experiment: qHTS assay to identify small molecule antagonists of the thyrotropin-releasing hormone receptor (TRHR) signaling pathway (AID 1346877; active = well fitted inhibition curve with a large enough effect in the repeat runs, not every such curve was filed as active; also: series mostly up to about 51 µM). In outline:
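Antagonism is measured as suppression of the calcium response to 1 nM TRH in TRHR-HEK293 cells that have been dye-loaded for 2 h at 37 °C after overnight plating. Each compound is tested at 15 concentrations in triplicate.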

For test [4] the target is unchanged. As to the kind of experiment: qHTS assay to identify small molecule agonists of the thyrotropin-releasing hormone receptor (TRHR) signaling pathway (AID 1346891; calls by dose curve; also: series mostly up to about 58 µM). The method in brief:
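TRHR-expressing HEK293 cells were plated 18 h at 37 °C/5% CO2, loaded with calcium dye 2 h at 37 °C, then given compound in DMSO; fluorescence was read kinetically for 3 min at 1 s intervals.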

Test [5] in a line: Human pregnane X receptor (PXR) small molecule agonists, qHTS cell viability counter screen (AID 1346977). Also: nearly all actives have a fitted effect of over 50% in size. The method in brief:
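PXR-Luc HepG2 cells in medium with 5% charcoal-stripped FBS were pre-incubated 5hr, then exposed to compounds for 24hr at 37C. Viability was read in the same wells by CellTiter-Fluor fluorescence, reagent added after 23hr with a 1hr incubation.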

The nature of test [6]: Caspase-3/7 induction in HepG2 cells by small molecules, qHTS assay (AID 1346978). Also: nearly all actives have a fitted effect of over 15% in size. The method in brief:
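Wild-type HepG2 cells (2,000/well) were settled 5 h at 37 C, 5% CO2, then exposed to compounds in DMSO for 17 h. Caspase-3/7 activity was read by luminescence 30 min after adding Caspase-Glo 3/7 reagent at room temperature.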

Test [7] can be described thus: Caspase-3/7 induction in CHO-K1 cells by small molecules, qHTS cell viability counter screen (AID 1346979). Also: nearly all actives have a fitted effect of over 35% in size. The method in brief: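 Wild-type CHO-K1 cells were seeded at 1,500 per well, rested 5hr at 37 C, then exposed to compounds in DMSO. After 16hr, CellTiter-Fluor reagent was added and fluorescence read 1hr later as the viability measure.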
Test [8] has as its target Nuclear receptor subfamily 1 group I member 2 (Homo sapiens) (UniProt O75469). As to the kind of experiment: Human pregnane X receptor (PXR) small molecule agonists, qHTS assay (AID 1346982). Also: nearly all actives have a fitted effect of over 35% in size. The method in brief:
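Cells: HepG2 stably carrying PXR-Luc. Medium held 5% charcoal-stripped FBS. Compounds in DMSO added after 5 hr plating, incubated 24 hr, then luminescence quantified with ONE-Glo.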

The target in test [9] is Cytochrome P450 2D6 (Homo sapiens) (UniProt P10635). As to the kind of experiment: Cytochrome P450 Family 2 Subfamily D Member 6 (CYP2D6) small molecule antagonists: luciferase reporter qHTS assay (AID 1671196). Also: nearly all actives have a fitted effect of over 50% in size. Also: potency is read from the fitted curve at half-maximal effect. As to activity change, negative = inhibition: series mostly up to about 120 µM. In outline:
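Enzyme and proluciferin substrate were first combined with test chemical for 10 min at room temperature. Adding NADPH regeneration solution started a 1 h reaction, stopped with luciferin detection reagent and read by luminescence 20 min later.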
A general note: Reporter assays use an easily measured gene product as a stand-in for the process of interest.

Test [10] addresses Cytochrome P450 2C19 (Homo sapiens) (UniProt P33261). The test is described as follows: Cytochrome P450 Family 2 Subfamily C Member 19 (CYP2C19) small molecule antagonists: luciferase reporter qHTS assay (AID 1671197). Also: series mostly up to about 120 µM; nearly all actives have a fitted effect of over 65% in size. The method in brief: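 Quantitative high-throughput screen of the Tox21 library using CYP2C19 with proluciferin substrate. Reaction: NADPH regeneration, 37C, 1 h, after 10 min compound preincubation at room temperature. Readout: luminescence.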

The target of test [11] is Cytochrome P450 2C9 (Homo sapiens) (UniProt P11712). The test is described as follows: Cytochrome P450 Family 2 Subfamily C Member 9 (CYP2C9) small molecule antagonists: luciferase reporter qHTS assay (AID 1671198). Also: series mostly up to about 120 µM; nearly all actives have a fitted effect of over 50% in size. In outline: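 CYP2C9 activity was measured with a P450-Glo proluciferin substrate. Enzyme–substrate mix was held with compound for 10 min at room temperature, then NADPH regeneration solution was added for 1 h at 37C. Luciferin product was read as luminescence.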
Cytochrome P450 2C9 (Homo sapiens), sequence (P11712 whole entry, looked up): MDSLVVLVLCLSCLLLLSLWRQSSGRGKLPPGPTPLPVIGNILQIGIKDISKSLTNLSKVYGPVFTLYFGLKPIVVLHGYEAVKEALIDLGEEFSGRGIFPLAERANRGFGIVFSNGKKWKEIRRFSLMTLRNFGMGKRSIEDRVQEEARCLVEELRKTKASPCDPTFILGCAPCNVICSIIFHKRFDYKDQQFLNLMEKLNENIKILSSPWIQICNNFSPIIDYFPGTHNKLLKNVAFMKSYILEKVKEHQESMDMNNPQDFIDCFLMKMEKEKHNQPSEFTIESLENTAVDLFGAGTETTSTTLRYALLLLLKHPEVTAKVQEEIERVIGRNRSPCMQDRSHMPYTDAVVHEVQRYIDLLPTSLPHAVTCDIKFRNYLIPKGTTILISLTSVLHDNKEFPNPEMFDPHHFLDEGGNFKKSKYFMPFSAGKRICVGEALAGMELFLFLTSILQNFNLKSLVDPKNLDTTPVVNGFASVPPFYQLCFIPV

Test [12] has as its target Voltage-gated inwardly rectifying potassium channel KCNH2 (Homo sapiens) (UniProt Q12809). As to the kind of experiment: Human Ether-a-go-go-Related Gene (hERG) channel small molecule antagonists: fluorescence cell-based qHTS assay (AID 1671200).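 Also: hERG-expressing U2OS cells given a thallium stimulus after FluxOR II dye loading; series mostly up to about 77 µM; nearly all actives have a fitted effect of over 50% in size.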 In outline: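 U2OS cells expressing the channel were plated at 1000 cells/well, incubated overnight at 37 C, then loaded with FluxOR II thallium-sensitive dye for 1 h at room temperature in the dark, with a further 10 min at room temperature before stimulation.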
In general terms: The hERG channel carries a current that helps repolarise heart muscle cells.

A short description of test [13]: Caspase-3/7 induction in HepG2 cells by small molecules, qHTS cell viability counter screen (AID 1346981). Also: series mostly up to about 92 µM; nearly all actives have a fitted effect of over 30% in size. In outline:
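Cell viability is measured as a cytotoxicity counter screen alongside the Caspase-Glo 3/7 readout in identical wells. Wild-type HepG2 cells are treated with test compounds for 16 hr at 37 C before CellTiter-Fluor addition and a 1-hr incubation.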

Test [14] addresses Cytochrome P450 1A2 (Homo sapiens) (UniProt P05177). The test is described as follows: Cytochrome P450 Family 1 Subfamily A Member 2 (CYP1A2) small molecule antagonists: luciferase reporter qHTS assay (AID 1671199). Also: nearly all actives have a fitted effect of over 50% in size. Also: potency is read from the fitted curve at half-maximal effect. As to activity change, negative = inhibition: series mostly up to about 120 µM. In outline: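 Compounds were incubated with CYP1A2 and a luminogenic proluciferin substrate for 10 min at room temperature before the reaction was started with NADPH regeneration solution. After 1 h, detection reagent was added and light output, proportional to CYP activity, was recorded.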

In test [15] the target is Cytochrome P450 3A4 (Homo sapiens) (UniProt P08684). The test is described as follows: Cytochrome P450 Family 3 Subfamily A Member 4 (CYP3A4) small molecule antagonists: luciferase reporter qHTS assay (AID 1671201). The method in brief:
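P450-Glo CYP3A4 system with proluciferin substrate; compounds preincubated 10 min RT with enzyme-substrate mix, then NADPH regeneration added for 1 h RT. Detection reagent 20 min, luminescence read as relative luminescence units.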

Test [16] deals with Nuclear receptor subfamily 1 group I member 2 (Rattus norvegicus) (UniProt Q9R1A7). The test is described as follows: Rat pregnane X receptor (rPXR) activation by small molecules, qHTS assay (AID 1346983). Also: nearly all actives have a fitted effect of over 20% in size. The conditions noted are these: rPXR luciferase reporter cells, One-Glo luminescence, 24 h; max activation: stronger effect = higher value. In outline: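 Cell-based rPXR luciferase reporter assay, 2,000 cells per well, rested 5hr at 37 C before compound addition in DMSO, then 24 hr at 37 C. One-Glo reagent was added and luminescence read after 30 min at room temperature.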
Nuclear receptor subfamily 1 group I member 2 (Rattus norvegicus), sequence (Q9R1A7 whole entry, looked up): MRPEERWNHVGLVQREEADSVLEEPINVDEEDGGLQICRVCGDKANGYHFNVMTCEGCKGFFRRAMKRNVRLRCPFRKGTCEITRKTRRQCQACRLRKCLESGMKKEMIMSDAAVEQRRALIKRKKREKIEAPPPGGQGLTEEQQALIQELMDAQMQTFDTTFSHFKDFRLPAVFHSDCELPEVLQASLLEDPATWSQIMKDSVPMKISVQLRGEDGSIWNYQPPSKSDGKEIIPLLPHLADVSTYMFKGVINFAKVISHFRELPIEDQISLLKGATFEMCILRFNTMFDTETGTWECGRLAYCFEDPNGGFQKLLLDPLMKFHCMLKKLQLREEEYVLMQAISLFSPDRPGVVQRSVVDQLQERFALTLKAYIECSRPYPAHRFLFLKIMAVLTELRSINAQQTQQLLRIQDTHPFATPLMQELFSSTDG

Test [17] has as its target Nuclear receptor subfamily 1 group I member 2 (Homo sapiens) (UniProt O75469). The test is described as follows: CYP3A4 induction through human pregnane X receptor (PXR) by small molecules, qHTS assay (AID 1346984). Also: nearly all actives have a fitted effect of over 40% in size. In outline: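 Quantitative HTS in DPX-2 cells, i.e. HepG2 transfected with PXR response element and CYP3A4-promoter luciferase. Compounds in DMSO incubated 24hr at 37C; then P450-Glo CYP3A4 substrate, 3uM final, 3hr; One-Glo luminescence.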

Test [18] shares this target. The test is described as follows: Human pregnane X receptor (PXR) activation by small molecules, qHTS assay (AID 1346985). Also: nearly all actives have a fitted effect of over 40% in size. The method in brief:
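DPX-2 cells (HepG2 co-transfected with a PXR response element and a CYP3A4-promoter luciferase construct) were seeded at 2,000 per well, rested 5 hr at 37C, then exposed to DMSO-dissolved compounds for 24 hr. Activation was read as luciferase luminescence.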

Test [19] in a line: Caspase-3/7 induction in CHO-K1 cells by small molecules, qHTS assay (AID 1346980). Also: nearly all actives have a fitted effect of over 15% in size. The method in brief: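 Wild-type cells were seeded at 1,500 per well and settled 5 hr at 37 C, 5% CO2, then exposed to DMSO-dissolved compounds for 17 hr. Caspase-Glo 3/7 reagent was added, and luminescence was read after 30min at room temperature.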

A number with no mark means an inactive call. Records with an inconclusive call do not appear. Activity calls are given as the source filed them. Unless noted, calls follow the shape of the dose curve; as a rule, active = well fitted curve in the direction sought with a large enough effect in the repeat runs; inconclusive = weak or mixed curves; inactive = no such curve, though single readings can be large; an effect the other way counts as inactive or inconclusive.
% is scaled to controls: 0 for no effect and ±100 for the full control effect.

Nuclear receptor subfamily 1 group I member 2 (Homo sapiens), sequence (O75469 whole entry, looked up): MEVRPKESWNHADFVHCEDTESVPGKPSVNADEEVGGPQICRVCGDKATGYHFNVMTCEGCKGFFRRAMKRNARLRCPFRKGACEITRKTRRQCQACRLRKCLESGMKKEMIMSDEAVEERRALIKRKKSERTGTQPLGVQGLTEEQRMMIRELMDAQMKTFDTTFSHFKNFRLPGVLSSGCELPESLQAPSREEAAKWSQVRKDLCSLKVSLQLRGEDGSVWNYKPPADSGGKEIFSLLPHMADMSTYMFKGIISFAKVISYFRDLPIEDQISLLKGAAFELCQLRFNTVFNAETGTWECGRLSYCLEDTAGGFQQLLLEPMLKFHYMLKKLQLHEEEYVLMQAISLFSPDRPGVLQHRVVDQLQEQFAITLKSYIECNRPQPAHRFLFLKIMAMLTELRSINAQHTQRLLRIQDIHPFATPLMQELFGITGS
Cytochrome P450 1A2 (Homo sapiens), sequence (P05177 whole entry, looked up): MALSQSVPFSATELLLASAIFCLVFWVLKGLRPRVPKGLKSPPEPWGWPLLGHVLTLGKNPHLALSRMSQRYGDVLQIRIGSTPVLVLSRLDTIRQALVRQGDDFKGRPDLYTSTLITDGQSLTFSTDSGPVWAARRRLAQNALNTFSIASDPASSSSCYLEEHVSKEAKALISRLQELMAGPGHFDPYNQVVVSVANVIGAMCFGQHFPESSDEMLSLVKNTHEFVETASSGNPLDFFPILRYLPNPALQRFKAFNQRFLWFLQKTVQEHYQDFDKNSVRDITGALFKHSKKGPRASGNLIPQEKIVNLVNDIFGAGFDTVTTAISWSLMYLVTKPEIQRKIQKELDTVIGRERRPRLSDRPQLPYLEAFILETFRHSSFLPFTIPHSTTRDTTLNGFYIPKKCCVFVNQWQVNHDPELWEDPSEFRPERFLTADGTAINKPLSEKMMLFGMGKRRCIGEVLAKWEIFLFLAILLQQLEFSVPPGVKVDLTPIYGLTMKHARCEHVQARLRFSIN
Cytochrome P450 3A4 (Homo sapiens), sequence (P08684 whole entry, looked up): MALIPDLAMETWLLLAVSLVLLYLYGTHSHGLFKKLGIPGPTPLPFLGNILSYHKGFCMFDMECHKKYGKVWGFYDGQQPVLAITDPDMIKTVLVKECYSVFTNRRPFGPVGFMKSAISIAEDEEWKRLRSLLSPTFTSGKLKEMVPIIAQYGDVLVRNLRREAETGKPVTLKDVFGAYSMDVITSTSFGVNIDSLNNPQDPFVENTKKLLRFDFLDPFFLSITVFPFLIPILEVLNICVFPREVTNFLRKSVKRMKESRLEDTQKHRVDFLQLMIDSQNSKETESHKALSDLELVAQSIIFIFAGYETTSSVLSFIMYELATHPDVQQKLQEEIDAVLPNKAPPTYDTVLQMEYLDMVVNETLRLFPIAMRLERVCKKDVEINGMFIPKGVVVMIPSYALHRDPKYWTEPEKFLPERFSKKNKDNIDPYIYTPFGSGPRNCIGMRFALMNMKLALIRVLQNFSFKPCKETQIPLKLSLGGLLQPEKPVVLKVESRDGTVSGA
Thyrotropin-releasing hormone receptor (Homo sapiens), sequence (P34981 whole entry, looked up): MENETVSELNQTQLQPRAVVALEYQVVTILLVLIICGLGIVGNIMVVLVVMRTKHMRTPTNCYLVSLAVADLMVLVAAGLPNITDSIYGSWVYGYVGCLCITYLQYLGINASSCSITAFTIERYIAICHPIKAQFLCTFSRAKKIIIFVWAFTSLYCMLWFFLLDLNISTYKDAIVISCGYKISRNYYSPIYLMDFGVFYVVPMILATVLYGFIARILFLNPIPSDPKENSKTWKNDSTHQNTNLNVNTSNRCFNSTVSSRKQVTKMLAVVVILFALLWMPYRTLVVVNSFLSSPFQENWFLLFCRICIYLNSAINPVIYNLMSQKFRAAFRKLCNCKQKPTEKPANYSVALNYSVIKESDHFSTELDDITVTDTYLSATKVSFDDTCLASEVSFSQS
Voltage-gated inwardly rectifying potassium channel KCNH2 (Homo sapiens), sequence (Q12809 whole entry, looked up): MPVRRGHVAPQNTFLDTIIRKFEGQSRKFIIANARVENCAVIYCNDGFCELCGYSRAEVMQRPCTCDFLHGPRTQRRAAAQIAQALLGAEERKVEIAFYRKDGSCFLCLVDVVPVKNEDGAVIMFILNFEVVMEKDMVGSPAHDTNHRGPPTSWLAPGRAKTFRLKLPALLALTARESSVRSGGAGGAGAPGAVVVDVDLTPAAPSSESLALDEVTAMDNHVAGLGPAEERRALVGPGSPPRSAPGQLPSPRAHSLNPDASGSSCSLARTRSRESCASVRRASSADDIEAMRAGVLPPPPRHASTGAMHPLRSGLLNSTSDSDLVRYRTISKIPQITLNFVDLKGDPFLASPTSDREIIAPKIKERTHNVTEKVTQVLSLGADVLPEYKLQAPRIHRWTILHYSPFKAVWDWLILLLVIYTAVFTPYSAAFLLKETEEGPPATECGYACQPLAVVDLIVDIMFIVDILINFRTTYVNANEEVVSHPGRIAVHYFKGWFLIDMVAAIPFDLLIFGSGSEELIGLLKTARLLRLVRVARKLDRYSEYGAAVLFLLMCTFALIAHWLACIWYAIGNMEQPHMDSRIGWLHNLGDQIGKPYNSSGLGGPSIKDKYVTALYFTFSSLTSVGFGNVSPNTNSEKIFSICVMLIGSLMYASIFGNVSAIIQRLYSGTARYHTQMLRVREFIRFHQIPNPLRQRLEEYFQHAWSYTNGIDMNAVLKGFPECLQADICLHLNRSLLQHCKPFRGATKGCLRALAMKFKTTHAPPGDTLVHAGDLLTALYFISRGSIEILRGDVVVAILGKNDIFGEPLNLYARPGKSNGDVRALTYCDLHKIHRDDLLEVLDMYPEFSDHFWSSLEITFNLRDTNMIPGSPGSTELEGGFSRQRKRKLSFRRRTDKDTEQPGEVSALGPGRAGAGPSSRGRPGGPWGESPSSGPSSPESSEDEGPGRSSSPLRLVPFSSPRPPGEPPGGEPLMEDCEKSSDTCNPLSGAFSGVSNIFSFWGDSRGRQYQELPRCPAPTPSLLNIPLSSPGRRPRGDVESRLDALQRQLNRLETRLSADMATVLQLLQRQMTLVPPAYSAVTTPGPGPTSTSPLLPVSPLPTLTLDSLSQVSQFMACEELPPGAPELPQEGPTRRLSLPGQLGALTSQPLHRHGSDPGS
Cytochrome P450 2D6 (Homo sapiens), sequence (P10635 whole entry, looked up): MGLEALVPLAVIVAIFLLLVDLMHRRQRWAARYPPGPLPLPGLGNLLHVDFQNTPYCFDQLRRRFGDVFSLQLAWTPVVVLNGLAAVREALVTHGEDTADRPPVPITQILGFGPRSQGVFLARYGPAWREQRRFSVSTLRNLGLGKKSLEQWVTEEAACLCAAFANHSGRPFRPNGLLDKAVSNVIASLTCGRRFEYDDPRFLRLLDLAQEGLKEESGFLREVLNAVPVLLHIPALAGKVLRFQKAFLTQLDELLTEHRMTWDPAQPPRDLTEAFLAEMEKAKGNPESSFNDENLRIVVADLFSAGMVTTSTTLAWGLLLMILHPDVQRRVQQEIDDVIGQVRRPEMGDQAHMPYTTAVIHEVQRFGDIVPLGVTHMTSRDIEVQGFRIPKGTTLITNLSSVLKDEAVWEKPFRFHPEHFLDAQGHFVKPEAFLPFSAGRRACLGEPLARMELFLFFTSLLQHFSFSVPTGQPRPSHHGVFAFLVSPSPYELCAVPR
Cytochrome P450 2C19 (Homo sapiens), sequence (P33261 whole entry, looked up): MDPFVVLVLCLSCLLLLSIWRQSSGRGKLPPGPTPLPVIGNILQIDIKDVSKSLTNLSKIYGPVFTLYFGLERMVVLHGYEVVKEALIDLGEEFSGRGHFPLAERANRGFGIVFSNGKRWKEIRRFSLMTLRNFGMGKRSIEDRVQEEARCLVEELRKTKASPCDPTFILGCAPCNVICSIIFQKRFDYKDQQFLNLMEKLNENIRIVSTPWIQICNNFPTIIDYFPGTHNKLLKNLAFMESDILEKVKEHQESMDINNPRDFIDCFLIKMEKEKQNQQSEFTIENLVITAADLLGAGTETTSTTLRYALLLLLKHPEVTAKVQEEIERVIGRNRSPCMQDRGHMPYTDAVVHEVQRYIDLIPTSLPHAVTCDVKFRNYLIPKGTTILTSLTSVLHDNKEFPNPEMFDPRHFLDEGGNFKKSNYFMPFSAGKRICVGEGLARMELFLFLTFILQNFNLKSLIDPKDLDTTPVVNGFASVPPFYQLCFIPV

On to `CC(=O)/C=C/c1ccco1`, for which the result in test [1], in test [2], in test [3], in test [4] and in test [6] was inactive. Also, the Potency entry in test [5], in test [7], in test [8], in test [9], in test [10] and in test [11] was “inactive” throughout. The Potency entry in [12] was “inactive”.
`BrC/C=C/CBr`: the activity change, negative = cytotoxicity is 11.2% [at 15.8 µM] in test [1], 5.06% [at 19 µM] in test [5], 8.86% [at 19 µM] in [7] and -3.88% [at 19 µM] in test [13]. Further, the activation in test [2] was 1.06% [at 15.8 µM]; in test [4], 0.238% [at 11.8 µM]. The activity, negative = inhibition in [3] is 0.461% [at 10.5 µM]. For the same compound, in [6], the caspase activation was -0.853% [at 19 µM]. Further, the activity change, negative = inhibition in [9] is -5.12% [at 23.6 µM]; in test [10], -2.14% [at 23.6 µM]; in test [11] it was -9.58% [at 23.6 µM]; in [14], -13.1% [at 23.6 µM]; in test [12], 3.44% [at 15.8 µM]; in test [15] it was 0.976% [at 23.6 µM].
Consider `NC(=O)NC(=O)Cc1ccccc1`, for which the outcome in [1], in test [2], in test [3], in test [4], in test [6] and in [17] was inactive. Moreover, the Potency entry in test [5], in [7], in test [13], in test [18], in test [9] and in test [10] was “inactive” throughout. Further, the Potency result in [11] and in test [12] was “inactive” each time. Besides, the max activation in test [16] was -4.53%.
For `O=C(O)c1c(Cl)ccc(Cl)c1Cl`, the compound was called inactive in test [1], in [2], in test [3], in [4], in test [6] and in test [19]. The Potency result in [5], in test [7], in [9], in test [10], in test [14] and in [12] was “inactive” throughout. Moreover, the Potency result in test [15] is “inactive”.
As to `CCC1COC(=O)O1` (stereo not drawn), the call in test [1], in test [2], in test [3], in [4], in test [6] and in [19] was inactive. The Potency entry in test [5], in test [7], in [9], in test [10], in test [11] and in test [12] was “inactive” throughout. In addition, the Potency result in test [15] is “inactive”.
As to `CCCCCCCCCCCCCCCC(=O)NCCO`, the outcome in test [1], in [2], in [3], in test [4], in test [6] and in test [19] was inactive. In addition, the Potency result in [5], in test [7] and in [12] was “inactive” throughout.
Take `Nc1ccc(S(=O)(=O)NC(=O)c2ccccc2)cc1`: the call in test [1], in test [2], in test [3], in [4], in test [6] and in test [19] was inactive. In addition, the compound was called inactive in [17]. Also, the Potency entry in test [5], in test [13], in [8], in [18], in [10] and in test [14] was “inactive” throughout. Further, the Potency entry in test [12] was “inactive”. The max activation in [16] is -3.91%.
For `N#CCCOCCOCCC#N`, the call in [1], in [2], in test [3], in [4], in [6] and in test [19] was inactive. The Potency result in test [5], in test [13], in test [8], in test [9], in test [10] and in test [11] was “inactive” each time. The Potency entry in test [12] was “inactive”. Moreover, in test [14], the Potency is 39.9 µM (active).
In the case of `Nc1ccnc(=O)[nH]1`, the compound was called inactive in test [1], in [2], in test [3], in [4] and in test [6]. Further, the Potency entry in test [5], in test [7], in test [8], in [9], in test [10] and in test [11] was “inactive” each time. For the same compound, the Potency entry in [14], in test [12] and in [15] was “inactive” in each case.
Take `F[Si-2](F)(F)(F)(F)F`: the call in test [1], in test [2], in [3], in test [4], in test [6] and in test [17] was inactive. Also, the Potency entry in test [5], in test [7], in test [13], in test [18], in [9] and in [10] was “inactive” in each case. Also, the Potency entry in test [11], in [14], in [12] and in [15] was “inactive” throughout. In addition, in test [16], the max activation is -2.73%.
Turning to `FC(F)(F)c1ccc(Cl)cc1Cl`, the result in [1], in test [2], in [3], in test [4], in test [6] and in test [19] was inactive. The Potency entry in test [5], in test [7], in [8], in [9], in test [11] and in test [14] was “inactive” throughout. Further, the Potency result in test [12] and in test [15] was “inactive” throughout.
As to `O=C(O)/C=C/c1ccccc1`, the call in test [1], in test [2], in test [3], in test [4], in test [6] and in [17] was inactive. Also, the Potency entry in [5], in test [7], in test [13], in test [8], in [18] and in test [10] was “inactive” in each case. Also, the Potency result in test [11], in [14], in [12] and in [15] was “inactive” throughout. In addition, in test [16], the max activation is -6.4%. For the same compound, the Potency in [9] is 39.9 µM (active).
